Measured values: PubChem BioAssay (EPA / NIEHS)
The source made the active and inactive calls. The calls were made as follows: active = hit-call score of the fitted dose curve at least 0.9, where 1 is the maximum; inactive = score below 0.9.

Experiment: Tanguay_ZF_120hpf_CRAN: Oregon State University Tanguay Lab 120 Hour Post-fertilization zebrafish Assay for Craniofacial Malformation (AID 2284397)
Method: Tanguay_ZF_120hpf is a whole embryo, multiplexed endpoint assay using zebrafish larvae exposed for 120 hours post fertilization on a 96-well plate.Tanguay_ZF_120hpf_CRAN is one of one assay component(s) measured or calculated from the Tanguay_ZF_120hpf assay. It is designed to make measurements of zebrafish development as detected with brightfield microscopy of developing zebrafish embryos.Data from the assay component Tanguay_ZF_120hpf_CRAN was analyzed into 1 assay endpoints. This assay endpoint, Tanguay_ZF_120hpf_CRAN, was analyzed in the positive analysis fitting direction relative to DMSO as the negative control and baseline of activity. Using a type of morphology reporter, gain-of-signal activity can be used to understand changes in developmentals as they relate to the whole embryo. To generalize the intended target to other relatable targets, this assay endpoint is annotated to the zebrafish development intended target family, where the subfamily is craniofacial morphogenesis.
Zebrafish husbandry: Tropical 5D wild-type adult zebrafish were housed in at an approximate density of 1000 per 100 gallon tank at the Sinnhuber Aquatic Research Laboratory, Oregon State University, Corvallis, OR. Each tank was kept at standard laboratory conditions of 28C on a 14-h light/10-h dark photoperiod in fish water consisting of reverse osmosis water supplemented with a commercially available salt (Instant Ocean). Spawning funnels were placed into the tanks the night prior, and embryos were collected and staged. To increase bioavailability, the chorion was enzymatically removed using pronase (63.6mg/ml, >/= 3.5U/mg, Sigma-Aldrich: P5147) at 4 hours post fertilization (hpf) using a custom automated dechorionator.Chemical exposures: Six hpf dechorionated embryos were placed 1 embryo per well in a 96-well plate prefilled with 90 ul of EM using automated embryo placement systems (AEPS). Ten microliters of each row of dilution plate 2 was added to 2 exposure plates. The final DMSO concentration used was 0.64% (vol/vol). Thirty-two embryos were also exposed to 5uM trimethyltin chloride (positive control). Plates were sealed to prevent evaporation and foil covered to reduce light exposure and kept in a 28C incubator. Embryos were statically exposed until 120 hpf. At 24 hpf, embryos were assessed for photomotor response using a custom photomotor response analysis tool (PRAT) and for developmental toxicity endpoints (MO24: mortality at 24 hpf, DP: developmental progression, SM: spontaneous movement, and NC: notochord distortion). At 120 hpf, locomotor activity was measured using Viewpoint Zebralab and assessed for 13 endpoints. Zebrafish acquisition and analysis program (ZAAP), a custom program designed to inventory, acquire, and manage zebrafish data, was used to collect developmental endpoints as either present or absent (i.e., binary responses were recorded). If mortality occurred for an embryo (at either 24 or 120 hpf), the non-mortality endpoints were not measured.

For FC(F)(F)C(F)(F)C(F)(F)CC1CO1 (configuration not stated), which outcome is on record?
Its outcome is “inactive”.

With NC(=O)C(F)(F)C(F)(F)C(F)(F)C(F)(F)C(N)=O as the compound, how does the outcome read?
The outcome was “inactive”.

With OCC(F)(F)C(F)(F)C(F)(F)C(F)(F)C(F)(F)C(F)(F)C(F)(F)C(F)(F)CO as the compound, how does the outcome read?
Its outcome is “inactive”.

With CO[Si](C)(CCC(F)(F)C(F)(F)C(F)(F)C(F)(F)C(F)(F)C(F)(F)F)OC as the compound, how does the outcome read?
Its outcome is “inactive”.

With OCC(O)CC(F)(F)C(F)(F)C(F)(F)C(F)(F)F (configuration not stated) as the compound, how does the outcome read?
Its outcome is “inactive”.

For O=S(=O)(Cl)C(F)(F)C(F)(F)C(F)(F)C(F)(F)C(F)(F)C(F)(F)C(F)(F)C(F)(F)F, which outcome is on record?
The outcome was “inactive”.

Which outcome does the source give for FC(F)(F)C(F)(F)C(F)(F)C(F)(F)C(F)(F)C(F)(F)CC[Si](Cl)(Cl)Cl here?
Its outcome is “inactive”.

With O=C(F)C1(F)C(F)(F)C(F)(F)C(F)(F)C(F)(F)C1(F)F as the compound, how does the outcome read?
The outcome was “inactive”.

For NS(=O)(=O)C(F)(F)C(F)(F)C(F)(F)C(F)(F)C(F)(F)C(F)(F)F, which outcome is on record?
Its outcome is “inactive”.

With FC(F)(F)C(F)(F)C(F)(F)C(F)(F)C(F)(F)C(F)(F)C(F)(F)CCI as the compound, how does the outcome read?
The outcome was “inactive”.

With O=C(O)C(F)(F)C(F)(F)C(F)(F)C(=O)O as the compound, how does the outcome read?
Its outcome is “inactive”.

For NC(O)(C(F)(F)F)C(F)(F)F, which outcome is on record?
Its outcome is “inactive”.

For OCC(F)(F)C(F)(F)C(F)(F)CO, which outcome is on record?
The outcome was “inactive”.

With O=S(=O)(O)CCC(F)(F)C(F)(F)C(F)(F)C(F)(F)C(F)(F)C(F)(F)C(F)(F)C(F)(F)F as the compound, how does the AC50 read?
The AC50 was 89.2 µM (active).

Which AC50 does the source give for OCC(O)CC(F)(F)C(F)(F)C(F)(F)C(F)(F)C(F)(F)C(F)(F)C(F)(F)C(F)(F)F (configuration not stated) here?
Its AC50 is 6.76 µM (active).

With OCCCCC(F)(F)C(F)(F)C(F)(F)C(F)(F)F as the compound, how does the outcome read?
Its outcome is “inactive”.

With O=S(=O)(OCC(F)(F)F)C(F)(F)C(F)(F)C(F)(F)C(F)(F)F as the compound, how does the outcome read?
Its outcome is “inactive”.

For O=C(O)C(F)(F)C(F)(F)C(F)(F)OC(F)(C(F)(F)F)C(F)(F)F, which outcome is on record?
The outcome was “inactive”.

For C=CC(=O)OCC(F)(F)C(F)(F)C(F)(F)C(F)(F)C(F)(F)C(F)(F)C(F)(F)C(F)F, which outcome is on record?
Its outcome is “inactive”.

Which outcome does the source give for NC(=O)C(F)(F)C(F)(F)C(F)(F)C(F)(F)C(F)(F)C(F)(F)C(F)(F)F here?
The outcome was “inactive”.

For C=CC(=O)OCC(F)(F)C(F)(F)C(F)(F)COC(=O)C=C, which AC50 is on record?
Its AC50 is 18.6 µM (active).

With COC(F)(C(F)F)C(F)(F)F (configuration not stated) as the compound, how does the outcome read?
The outcome was “inactive”.

Which outcome does the source give for C[Si](Cl)(Cl)CCC(F)(F)C(F)(F)C(F)(F)C(F)(F)C(F)(F)C(F)(F)F here?
The outcome was “inactive”.

For CN(C(=O)C(F)(F)C(F)(F)C(F)(F)F)[Si](C)(C)C, which outcome is on record?
The outcome was “inactive”.

With OCC(F)(F)C(F)(F)C(F)(F)C(F)(F)C(F)(F)C(F)(F)CO as the compound, how does the outcome read?
The outcome was “inactive”.

With O=S(=O)(O)CCC(F)(F)C(F)(F)C(F)(F)C(F)(F)F as the compound, how does the outcome read?
The outcome was “inactive”.

Which outcome does the source give for C=CC(=O)OCCC(F)(F)C(F)(F)C(F)(F)C(F)(F)F here?
The outcome was “inactive”.

Which outcome does the source give for O=C(O)CCC(F)(F)C(F)(F)C(F)(F)F here?
Its outcome is “inactive”.

Which outcome does the source give for OC(O)C(F)(F)C(F)(F)F here?
Its outcome is “inactive”.

Which outcome does the source give for OCCCC(F)(F)C(F)(F)C(F)(F)C(F)(F)C(F)(F)C(F)(F)C(F)(F)C(F)(F)F here?
The outcome was “inactive”.

For O=C(O)C(F)(F)C(F)(F)C(F)(F)OC(F)(F)F, which outcome is on record?
The outcome was “inactive”.

With O=C(O)CCC(F)(F)C(F)(F)C(F)(F)C(F)(F)C(F)(F)C(F)(F)C(F)(F)F as the compound, how does the outcome read?
The outcome was “inactive”.

For CCN(CCO)S(=O)(=O)C(F)(F)C(F)(F)C(F)(F)C(F)(F)C(F)(F)C(F)(F)C(F)(F)C(F)(F)F, which outcome is on record?
The outcome was “inactive”.

For CCOC(=O)CC(=O)C(F)(F)C(F)(F)F, which outcome is on record?
The outcome was “inactive”.

Which outcome does the source give for NC(=O)C(F)(F)C(F)(F)C(F)(F)F here?
Its outcome is “inactive”.

With CNS(=O)(=O)C(F)(F)C(F)(F)C(F)(F)C(F)(F)C(F)(F)C(F)(F)C(F)(F)C(F)(F)F as the compound, how does the outcome read?
Its outcome is “inactive”.

With NC(=O)C(F)(F)C(F)(F)C(F)(F)C(F)F as the compound, how does the outcome read?
The outcome was “inactive”.
